Data as given in the supplement of paper PMC9588786.
Where “and” joins values, the source holds several entries; their conditions need not be identical. Identical values can stand only once. ± gives the standard deviation of the averaged measurements.

tested on: HT-1080; experiment: relative cell viability with RSL3 co-treatment (fraction of control); higher = stronger protection from RSL3-induced ferroptosis (higher viability); conditions: 10 µM
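Further: viability read as CCK-8 absorbance at 450 nm in cells co-exposed to the GPX4 inhibitor RSL3, relative to a 0.01% DMSO vehicle control.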

Row | SMILES | relative cell viability
1 | O=c1[nH]nc(Sc2ncc([N+](=O)[O-])s2)n1-c1ccc2c(c1)OCCO2 | 0.533 ± 0.045
2 | CC(C)(C)NS(=O)(=O)c1cncc(-c2cc(F)c3nc(N)nn3c2)c1 | 0.803 ± 0.15
3 | C#Cc1cccc(Nc2ncnc3cc(OCCOC)c(OCCO)cc23)c1 | 0.597 ± 0.081
4 | N#CC(=C(/N)Sc1ccccc1N)/C(C#N)=C(\N)Sc1ccccc1N | 0.84 ± 0.017
5 | COc1nccc(-c2c(-c3ccc(F)cc3)ncn2C2CCC(O)CC2)n1 (stereo unspecified) | 0.667 ± 0.16
6 | CO[C@H]1C[C@@H]2CC[C@@H](C)[C@@](O)(O2)C(=O)C(=O)N2CCCC[C@H]2C(=O)O[C@H]([C@H](C)C[C@@H]2CC[C@@H](OP(C)(C)=O)[C@H](OC)C2)CC(=O)[C@H](C)/C=C(\C)[C@@H](O)[C@@H](OC)C(=O)[C@H](C)C[C@H](C)/C=C/C=C/C=C/1C [Ridaforolimus (Deforolimus, MK-8669)] | 0.847 ± 0.14
7 | C[C@@H](Oc1cc(-n2cnc3ccc(CN4CCN(C)CC4)cc32)sc1C(N)=O)c1ccccc1C(F)(F)F | 0.573 ± 0.042
8 | CS(=O)(=O)N1CCc2c(-c3cnc(N)nc3)nc(N3CCOCC3)nc21 | 0.85 ± 0.061
9 | CNC(=O)c1ccccc1Sc1ccc2c(/C=C/c3ccccn3)n[nH]c2c1 [Axitinib] | 0.63 ± 0.22
10 | O=C1NC(=O)C(c2cnc3ccccn23)=C1c1cn2c3c(cc(F)cc13)CN(C(=O)N1CCCCC1)CC2 | 0.577 ± 0.015
11 | O=C(c1cccc(Cl)c1F)N1CCN(Cc2cccc(Nc3nccs3)n2)CC1 | 0.573 ± 0.049
12 | O=C(Nc1ccc(OC(F)(F)F)cc1)c1sccc1NCc1ccnc2ccccc12 | 0.57 ± 0.095
13 | Cc1cnc(Nc2ccc(OCCN3CCCC3)cc2)nc1Nc1cccc(S(=O)(=O)NC(C)(C)C)c1 | 0.433 ± 0.093
14 | Cc1ccc(NC(=O)c2ccc(CN3CCN(C)CC3)cc2)cc1Nc1nc(-c2cccnc2)cs1 [Masitinib (AB1010)] | 0.67 ± 0.12
15 | CN(C)CCOc1ccc(-c2nc(-c3ccncc3)c(-c3ccc4c(c3)CC/C4=N\O)[nH]2)cc1 | 0.833 ± 0.1
16 | Cc1cc(CS(=O)(=O)c2ccccc2)cc(OCc2ccc(CN3CCC[C@@H]3CO)cc2)c1 | 0.723 ± 0.12
17 | CCN(C)S(=O)(=O)Nc1ccc(F)c(C(=O)c2c[nH]c3ncc(-c4cnc(C5CC5)nc4)cc23)c1F | 0.71 ± 0.017
18 | Cn1cnc2c(F)c(Nc3ccc(Br)cc3Cl)c(C(=O)NOCCO)cc21 [Selumetinib (AZD6244)] | 0.807 ± 0.015

Row | SMILES | relative cell viability
19 | O=S(=O)(NCCNC/C=C/c1ccc(Br)cc1)c1cccc2cnccc12 | 0.577 ± 0.045
20 | C=CCc1ccc(O)c(-c2ccc(O)c(CC=C)c2)c1 [Honokiol] | 0.85 ± 0.04
21 | Clc1ccc(Nc2nnc(Cc3ccncc3)c3ccccc23)cc1 [Vatalanib (PTK787) 2HCl] | 0.827 ± 0.047
22 | COc1ccc(-c2ccc3c(N4CCOC[C@@H]4C)nc(N4CCOC[C@@H]4C)nc3n2)cc1CO | 0.893 ± 0.13
23 | O=c1c(O)c(-c2ccc(O)c(O)c2)oc2cc(O)cc(O)c12 [Quercetin] | 0.703 ± 0.074
24 | CCN1CCN(Cc2ccc(-c3cc4c(N[C@H](C)c5ccccc5)ncnc4[nH]3)cc2)CC1 | 0.49 ± 0.02
25 | Cc1cc(Nc2cc(N3CCN(C)CC3)nc(Sc3ccc(NC(=O)C4CC4)cc3)n2)n[nH]1 [Tozasertib (VX-680, MK-0457)] | 0.71 ± 0.01
26 | O=C(O)[C@]1(Cc2cccc(Nc3nccs3)n2)CC[C@@H](Oc2cccc(Cl)c2F)CC1 | 1.02 ± 0.14
27 | CNc1nc(Nc2cn(C(C)(C)C#N)nc2C)ncc1C(F)(F)F | 0.757 ± 0.1
28 | N#C/C(=C(/N)Sc1ccc(N)cc1)c1ccccc1C(F)(F)F | 0.913 ± 0.038
29 | C[S+]([O-])c1ccc(-c2nc(-c3ccc(F)cc3)c(-c3ccncc3)[nH]2)cc1 (stereo unspecified) | 0.603 ± 0.032
30 | Cc1ccc(F)c(NC(=O)Nc2ccc(-c3cccc4[nH]nc(N)c34)cc2)c1 [Linifanib (ABT-869)] | 0.36 ± 0.046
31 | C[C@@H]1CCN(C(=O)CC#N)C[C@@H]1N(C)c1ncnc2[nH]ccc12 | 0.75 and 0.64
32 | CC(=O)c1c(C)c2cnc(Nc3ccc(N4CCNCC4)cn3)nc2n(C2CCCC2)c1=O | 0.623 ± 0.074
33 | Nc1nc(N)c2nc(-c3cccc(O)c3)c(-c3cccc(O)c3)nc2n1 | 0.72 ± 0.03
34 | O=C1Nc2ccccc2/C1=C1/Nc2ccccc2C1=O [Indirubin] | 0.75 ± 0.066
35 | COc1cc2ncnc(Nc3ccc(F)c(Cl)c3)c2cc1NC(=O)/C=C/CN1CCCCC1 | 0.61 ± 0.046
36 | COc1cc2nccc(Oc3ccc(NC(=O)Nc4cc(C)on4)c(Cl)c3)c2cc1OC [Tivozanib (AV-951)] | 0.23 ± 0.11
